System: HepG2
Assay: GSK_TCMDC: Percent inhibition of human HepG2 cell line. Test compounds present at 10uM.
Assay type: functional

First: CC(C)(CNCc1ccc(Cl)c(Cl)c1)c1nc(-c2ccc(Cl)c(O)c2)c(-c2ccncc2)[nH]1.Cl
Second: COc1ccc(CCNCCCCCCNCCc2ccc(Cl)c(Cl)c2)cc1OC.Cl
The Inhibition of the first is lower: 43% for the first, 59% for the second.

Going from `CN(CCCCNC(=O)c1cc2ccccc2[nH]1)C1CC2(CCN(C(=O)OC(C)(C)C)CC2)c2ccccc21` (stereo not given) to `Cn1cc(C2CCN(CCCCNC(=O)c3sc(-c4ccc(C(F)(F)F)cc4)nc3CO)CC2)c2ccccc21`, the Inhibition rises from 12% to 46%.

First: O=C(/C=C/c1ccc(Cl)c(Cl)c1)NCCCCCN1CCC(NC(=O)Nc2ccc(Cl)cc2F)CC1
Second: O=C(/C=C/c1ccc(Cl)c(Cl)c1)NCCCCCCN1CCN(C(=O)Nc2ccc(C(F)(F)F)cc2)CC1
The Inhibition of the first is higher: 100% for the first, 42% for the second.

First: Cc1ccc(Nc2nc3cc(Nc4ccnc(Nc5ccc(CS(C)(=O)=O)cc5)n4)ccc3o2)cc1
Second: Cl.NCc1ccc(Nc2nccc(Nc3ccc(-c4ccccc4)cc3)n2)cc1
The Inhibition of the first is higher: 54% for the first, 47% for the second.

Compared with `Br.COc1ccc(CCON2C(=N)N=C(N)NC2(C)C)cc1OC`, `COc1ccc(CCNC(=O)c2ccc(-n3cc(NC(=O)c4cccnc4)cn3)cc2)cc1OC` is lower in Inhibition: 64% for the first, 17% for the second.

Compared with `CC(C)C[C@H](NC(=O)c1ccc(OCCN2CCOCC2)cc1)C(=O)NC(/C=N/N1CCCC1=O)C(C)C` (stereo not given in full), `CC(C)(C)c1ccc(NC(=O)c2ccc(CN3CCCN(Cc4ccc(F)cc4)CC3)cc2)cc1.O=C(O)C(F)(F)F` is higher in Inhibition: 3% for the first, 55% for the second.

Compared with `O=C(Nc1ccc2c(c1)CCN2C1CCN(Cc2csc3ccccc23)C1)c1ccco1` (stereo not given), `O=C(Nc1ccc(OC2CCN(Cc3ccsc3)CC2)c(Cl)c1)c1ccco1.O=C(O)C(F)(F)F` is higher in Inhibition: 0% for the first, 7% for the second.

First: CN1CCC(Oc2ccc(CN3CC[C@H](NC(=O)c4ccc(Cl)c(F)c4)C3)c3ccccc23)C1.O=C(O)C(F)(F)F (stereo not given in full)
Second: CN(C)c1ccc(-c2csc(C(=O)NC3CCN(Cc4ccc(C(C)(C)C)cc4)C3)c2)cc1.O=C(O)C(F)(F)F (stereo not given)
The Inhibition of the first is higher: 51% for the first, 26% for the second.

Going from `Cc1cc(N(C)CCCN(C)C)nc(Nc2ccc(Br)cc2)n1` to `O=C(NCCNc1ccnc(Nc2ccc(F)cc2)n1)Nc1ccc2c(c1)OCO2`, the Inhibition rises from 4% to 15%.

Compared with `COc1ccc(NC(=O)Nc2ccc(-c3ccccc3)cc2Cl)cc1N1CCN(C)CC1`, `COc1cc(C)nc2ccc(NC(=O)Nc3ccc([N+](=O)[O-])cc3C)cc12` is lower in Inhibition: 40% for the first, 10% for the second.

First: Fc1cccc(Nc2nc(NCc3ccc4ccsc4c3)nc(Nc3cccc(F)c3)n2)c1
Second: O=C(Nc1cccc(CN2CCCN(Cc3ccc4c(c3)OCO4)CC2)c1)c1ccc(Cl)c(Cl)c1.O=C(O)C(F)(F)F
The Inhibition of the first is lower: 0% for the first, 34% for the second.

Compared with `CO/C(=C\C=C\c1cc2cc(Cl)c(Cl)cc2[nH]1)C(=O)NCCCN1CCCC[C@H]1C`, `CCC1CCCCN1S(=O)(=O)c1ccc(NC(=O)c2cc(C)on2)cc1` (stereo not given) is lower in Inhibition: 41% for the first, 0% for the second.

Compared with `CC1(C)N=C(N)N=C(N)C1c1ccc(Cl)cc1.Cl` (stereo not given), `COc1ccc2nc3cc(Cl)ccc3c(NCCO)c2c1.Cl` is lower in Inhibition: 16% for the first, 12% for the second.

First: O=C(c1cccc(-c2noc(C(F)(F)F)n2)c1)N1CCN(c2ccncc2)CC1
Second: O=C(O)C(F)(F)F.O=[N+]([O-])c1ccc(Oc2ccccc2CNCC2CCN(CC3CCCCC3)CC2)cc1
The Inhibition of the first is lower: 14% for the first, 40% for the second.

First: COc1cccc(CCc2ccc(O)c3c2C[C@H]2C[C@H]4[C@H](N(C)C)C(O)=C(C(N)=O)C(=O)[C@@]4(O)C(O)=C2C3=O)c1.Cl
Second: COc1ccc2nccc([C@@H](O)CN3CCC(NCc4ccc5nc[nH]c(=O)c5c4)CC3)c2c1.O=C(O)C(=O)O
The Inhibition of the first is higher: 43% for the first, 12% for the second.

Compared with `Nc1c2c(nc3ccccc13)C(=Cc1ccc(O)cc1)CCC2`, `COc1ccc2nccc([C@@H](O)CN3CCC(NCc4cc5ccccc5nc4O)CC3)c2c1.Cl` is lower in Inhibition: 9% for the first, 0% for the second.

First: Cc1c(C)c2c(c(C)c1O)CC[C@@](C)(C(=O)N1CCC(CCN3CCC(c4c[nH]c5ccccc45)CC3)CC1)O2
Second: CC(C)N1CCC(N(Cc2ccc(-c3ccc(C(F)(F)F)cc3)cc2)C(=O)Cn2c(SCc3cccc(F)c3F)cc(=O)c3c2CCC3)CC1.O=C(O)C(O)C(O)C(=O)O
The Inhibition of the first is lower: 37% for the first, 44% for the second.

`CCNc1cc(C(=O)N[C@@H](Cc2ccccc2)[C@H](O)CNC2(Cc3cccc(Cl)c3)CCC2)cc(N2CCCCS2(=O)=O)c1.Cl` showed an Inhibition of 22%.

Reference: ChEMBL document CHEMBL1157539, “Thousands of chemical starting points for antimalarial lead identification” (Nature, 2010)
